# Screen size: about 39,000 compounds; about 3,300 (8.5%) were called active. The entries come from a sample that favours actives as a whole.
# System: HepG2
# Assay: cytotoxicity call (relative viability < 0.9)
# Conditions: 10 µM
row,SMILES,cytotoxicity call
1,C[C@@H]1O[C@@H](O[C@H]2[C@H](O)[C@@H](O)[C@H](OC[C@H]3O[C@@H](OC(=O)[C@]45CCC(C)(C)C[C@@H]4C4=CC[C@H]6[C@@]7(C)CC[C@H](O[C@H]8OC[C@H](O)[C@H](O)[C@H]8O[C@H]8O[C@@H](C)[C@H](O)[C@@H](O)[C@H]8O)[C@@](C)(CO)[C@@H]7CC[C@@]6(C)[C@]4(C)CC5)[C@H](O)[C@@H](O)[C@@H]3O)O[C@@H]2CO)[C@H](O)[C@H](O)[C@H]1O,inactive
2,C[C@H](CO)N1C[C@H](C)[C@H](CN(C)C(=O)C2CCCCC2)OCCCC[C@H](C)Oc2ccc(NC(=O)NC3CCCCC3)cc2C1=O,active
3,CC(=O)NCc1c(I)c(NC(C)=O)c(I)c(C(=O)O)c1I,inactive
4,C[C@@H]1CN([C@@H](C)CO)C(=O)Cc2cc(NS(=O)(=O)c3cn(C)cn3)ccc2O[C@@H]1CN(C)S(=O)(=O)c1cccs1,inactive
5,C[C@@H]1CN([C@H](C)CO)C(=O)c2cc(NC(=O)Nc3ccccc3)ccc2O[C@@H]1CN(C)Cc1ccc(C(F)(F)F)cc1,inactive
6,C[C@@H]1CN([C@H](C)CO)C(=O)c2cccc(NC(=O)c3ccncc3)c2O[C@H]1CN(C)Cc1ccc(C(=O)O)cc1,inactive
7,C[C@H]1CN([C@@H](C)CO)C(=O)c2cccc(NC(=O)c3ccc(-c4nccs4)cc3)c2O[C@H]1CN(C)Cc1ccc(C(F)(F)F)cc1,inactive
8,C[C@@H]1CN([C@H](C)CO)C(=O)Cc2cc(NC(=O)Cc3ccccc3)ccc2O[C@H]1CN(C)Cc1ccc(Oc2ccccc2)cc1,inactive
9,CC=Cc1ccc2n(c1=O)C[C@H]1[C@H](CO)[C@@H](C(=O)NC3CCC3)N(S(C)(=O)=O)[C@@H]21,inactive
10,O=C1CN(S(=O)(=O)Cc2ccccc2)C[C@H]2[C@H](c3ccc(C#Cc4ccc(F)cc4)cc3)[C@@H](CO)N12,inactive
11,CN(C)C/C=C/C(=O)Nc1ccc(C(=O)Nc2cccc(Nc3ncc(Cl)c(-c4c[nH]c5ccccc45)n3)c2)cc1,active
12,COc1ccc(S(=O)(=O)Nc2ccc3c(c2)C(=O)N([C@H](C)CO)C[C@H](C)[C@H](CN(C)Cc2ccc(C(=O)O)cc2)OCCCC[C@@H](C)O3)cc1,inactive
13,CN1CCN(C(=O)C[C@@H]2C[C@H]3c4cc(NC(=O)c5ccc6c(c5)OCO6)ccc4O[C@H]3[C@H](CO)O2)CC1,inactive
14,Cc1cc(C(=O)Nc2cccc3c2O[C@H](CN(C)S(=O)(=O)c2ccc(Cl)cc2)[C@@H](C)CN([C@@H](C)CO)C3=O)n(C)n1,inactive
15,COc1ccc(C[C@H](N)C(=O)N[C@H]2[C@@H](O)[C@H](n3cnc4c(N(C)C)ncnc43)O[C@@H]2CO)cc1,active
16,C[C@H]1CN([C@@H](C)CO)S(=O)(=O)c2ccc(Br)cc2O[C@H]1CN(C)C(=O)Cc1ccccc1,active
17,C[C@@H]1CN([C@@H](C)CO)C(=O)c2cc(NC(=O)c3ccncc3)ccc2O[C@@H]1CN(C)S(=O)(=O)c1ccc(F)cc1,inactive
18,Oc1ccccc1CNc1ccc(C2CCCCC2)cc1,inactive
19,C[C@@H]1CN([C@H](C)CO)C(=O)Cc2cc(NC(=O)CCC(F)(F)F)ccc2O[C@@H]1CN(C)Cc1ccc(C(F)(F)F)cc1,inactive
20,C[C@H](CO)N1C[C@H](C)[C@H](CN(C)CC2CCCCC2)Oc2ccc(NC(=O)Nc3cccc4ccccc34)cc2C1=O,inactive
21,Cc1ccc(S(=O)(=O)N(C)C[C@H]2OCCCC[C@@H](C)Oc3ccc(NC(=O)C4CCCCC4)cc3C(=O)N([C@@H](C)CO)C[C@H]2C)cc1,inactive
22,CC(C)(C)C1CCC(OC[C@@H](O)CN2CCC(CN3C(=O)c4cccc5cccc(c45)C3=O)CC2)CC1 (some centres undefined),active
23,CC(=O)OC1CCC2(C)C(CCC3C4CC=C(C(C)=O)C4(C)CCC32)C1 (stereo not drawn) [3-beta-ACETOXYALLOPREG-16-EN-20-ONE ],inactive
24,COc1ccc(CN(C)C[C@@H]2Oc3ccc(NC(=O)Nc4ccc(C(F)(F)F)cc4)cc3C(=O)N([C@@H](C)CO)C[C@@H]2C)cc1,active
25,CC(C)NC(=O)Nc1cccc2c1O[C@H](CN(C)S(=O)(=O)c1ccc(F)cc1)[C@@H](C)CN([C@H](C)CO)C2=O,inactive

row,SMILES,cytotoxicity call
1,COC(=O)CNC(=O)c1ccc(F)cc1,inactive
2,COc1ccc2c3c([nH]c2c1)[C@H](CO)N(C[C@]13CCN(CC1)CC1CCCC1)S(=O)(=O)c1cn(cn1)C,inactive
3,C[C@@H]1CN([C@H](C)CO)C(=O)c2cc(NC(=O)c3ccccc3)ccc2O[C@@H](C)CCCCO[C@H]1CN(C)S(=O)(=O)c1ccc(F)cc1,active
4,CC[C@@H](C)n1ncn(-c2ccc(N3CCN(c4ccc(OC[C@H]5CO[C@](Cn6cncn6)(c6ccc(Cl)cc6Cl)O5)cc4)CC3)cc2)c1=O,active
5,C[C@@H]1CN([C@@H](C)CO)C(=O)c2cccc(NC(=O)Nc3ccc4c(c3)OCO4)c2O[C@H]1CN(C)Cc1ccc(Oc2ccccc2)cc1,inactive
6,COCC#Cc1ccc2c(c1)O[C@H](CN(C)S(=O)(=O)c1cccc(OC)c1)[C@H](C)CN([C@H](C)CO)S2(=O)=O,inactive
7,C[N+](C)(C)CCCCCCNC(=O)[C@H]1C[C@H]2C(=O)N3CCC[C@H]3C(=O)N2[C@H]1c1cccc(OCCO)c1,inactive
8,COc1ccc(CN(C)C[C@@H]2OCCCC[C@@H](C)Oc3ccc(NC(=O)Nc4ccc5c(c4)OCO5)cc3C(=O)N([C@H](C)CO)C[C@@H]2C)cc1,inactive
9,Cc1noc(C)c1S(=O)(=O)Nc1ccc2c(c1)C(=O)N([C@H](C)CO)C[C@H](C)[C@H](CN(C)S(=O)(=O)c1ccc(Cl)cc1)O2,inactive
10,C[C@@H]1CCCCO[C@H](CN(C)Cc2ccc(Cl)c(Cl)c2)[C@H](C)CN([C@@H](C)CO)C(=O)c2cc(NC(=O)c3ccccc3)ccc2O1,inactive
11,C[C@@H](NC(=O)[C@@H]1CCCC[C@H]1C(=O)O)c1ccccc1.C[C@@H](NC(=O)[C@H]1CCCC[C@H]1C(=O)O)c1ccccc1,inactive
12,C[C@H]1CN([C@@H](C)CO)C(=O)CCCn2nncc2CO[C@H]1CN(C)S(=O)(=O)c1ccc(Oc2ccccc2)nc1,inactive
13,CCCN1C[C@H](C)[C@H](OC)CN(C)C(=O)c2ccc(NS(=O)(=O)c3cn(C)cn3)cc2OC[C@@H]1C,inactive
14,Cc1cccn2c(CN)cnc12,inactive
15,COc1ccccc1S(=O)(=O)N1C[C@@H](O)COC[C@@H]2O[C@@H](CC(=O)O)CC[C@H]21,inactive
16,C[C@@H]1CCCCO[C@@H](CN(C)C(=O)Nc2ccc(F)cc2)[C@@H](C)CN([C@H](C)CO)C(=O)c2cc(NC(=O)Cc3ccccc3)ccc2O1,inactive
17,CO[C@H]1CN(C)C(=O)c2ccc(NS(C)(=O)=O)cc2OC[C@@H](C)N(C(=O)C2CCOCC2)C[C@@H]1C,inactive
18,C[C@H]1O[C@@H](O[C@H]2[C@@H](O)[C@@H](O)[C@@H](O[C@H]3CC[C@]4(C)[C@H]5CC=C6[C@H]7CC(C)(C)[C@H]8C[C@]7(C(=O)O8)[C@@H](O)C[C@]6(C)[C@@]5(C)CC[C@H]4C3(C)C)O[C@@H]2CO)[C@@H](O)[C@@H](O[C@H]2OC[C@@H](O)[C@@H](O)[C@@H]2O)[C@@H]1O,inactive
19,C[C@@H]1CCCCO[C@H](CN(C)Cc2ccccc2)[C@@H](C)CN([C@@H](C)CO)C(=O)c2cc(NC(=O)Nc3ccccc3)ccc2O1,inactive
20,O=C(N[C@H]1CC[C@H](CCn2cc(C3(O)CCCC3)nn2)O[C@@H]1CO)C1CCOCC1,inactive
21,C[C@H]1CN([C@@H](C)CO)C(=O)c2cccc(NC(=O)c3cnccn3)c2O[C@H]1CN(C)S(=O)(=O)c1ccc(F)cc1,inactive
22,COc1cc([C@@H](O)CO)ccc1OS(=O)(=O)O,inactive
23,C[C@H](CO)N1C[C@H](C)[C@H](CN(C)S(=O)(=O)c2ccc(Cl)cc2)Oc2ccc(NC(=O)Cn3cnnn3)cc2CC1=O,inactive
24,C[C@@H]1CN([C@H](C)CO)C(=O)Cc2cc(NC(=O)Nc3ccc(F)cc3)ccc2O[C@@H]1CN(C)Cc1ccc(Cl)c(Cl)c1,active
25,Cc1noc(C)c1S(=O)(=O)Nc1ccc2c(c1)C(=O)N([C@@H](C)CO)C[C@H](C)[C@H](CN(C)S(C)(=O)=O)O2,inactive

row,SMILES,cytotoxicity call
1,C[C@@H]1CN([C@@H](C)CO)C(=O)c2c(c3ccccc3n2C)-c2ccccc2CO[C@H]1CN(C)C(=O)Nc1cccc(Cl)c1Cl,inactive
2,C[C@H]1CN([C@@H](C)CO)C(=O)c2cc(C#CC3CC3)cnc2O[C@H]1CN(C)S(=O)(=O)c1cccc(F)c1,inactive
3,CC(O)(P(=O)([O-])O)P(=O)([O-])O.[Na+].[Na+],inactive
4,COc1cccc2c1C(=O)c1c(O)c3c(c(O)c1C2=O)CC(O)(C(C)=O)CC3OC1CC(N)C(O)C(C)O1.Cl (centres undefined),active
5,C[C@@H]1CN([C@H](C)CO)C(=O)c2cc(NC(=O)Cn3cnnn3)ccc2O[C@H]1CN(C)S(=O)(=O)c1cccs1,inactive
6,CC(/C=C/C(=O)NO)=C\c1ccccc1OCc1cn(CCNC(=O)[C@@H](NS(=O)(=O)c2ccc(C)cc2)C(C)C)nn1,inactive
7,CC(C=CC=C(C)C=CC1=C(C)C(=O)CCC1(C)C)=CC=CC=C(C)C=CC=C(C)C=CC1=C(C)C(=O)CCC1(C)C [CANTHAXANTHIN (euglenanone) ],inactive
8,C[C@H](CO)N1C[C@H](C)[C@H](CN(C)Cc2ccc(C(F)(F)F)cc2)Oc2c(NC(=O)C3CCCCC3)cccc2C1=O,inactive
9,C[C@@H]1CCCCO[C@H](CN(C)Cc2ccc3c(c2)OCO3)[C@H](C)CN([C@H](C)CO)C(=O)c2cc(NC(=O)C3CCCCC3)ccc2O1,active
10,C[C@H](CO)N1C[C@H](C)[C@@H](CN(C)CC2CCCCC2)Oc2ccc(NC(=O)Nc3ccc(C(F)(F)F)cc3)cc2C1=O,inactive
11,C[C@H]1CCCCO[C@H](CN(C)C(=O)C2CCCCC2)[C@@H](C)CN([C@@H](C)CO)C(=O)c2cc(NS(=O)(=O)c3ccc(F)cc3)ccc2O1,inactive
12,C[C@@H]1CCCCO[C@@H](CN(C)S(=O)(=O)c2cn(C)cn2)[C@H](C)CN([C@@H](C)CO)C(=O)c2cc(NS(=O)(=O)c3cn(C)cn3)ccc2O1,inactive
13,O=C(C[C@@H]1CC[C@@H]2[C@H](COC[C@@H](O)CN2C(=O)c2ccc3c(c2)OCO3)O1)NCCN1CCCCC1,inactive
14,C[C@H]1CN([C@@H](C)CO)S(=O)(=O)c2ccc(Br)cc2O[C@@H]1CN(C)C(=O)Nc1ccc2c(c1)OCO2,inactive
15,O=C(C=Cc1ccc(O)c(O)c1)C=C(O)C=Cc1ccc(O)c(O)c1,active
16,C[C@@H]1CN([C@H](C)CO)C(=O)c2c(c3ccccc3n2C)-c2ccccc2CO[C@@H]1CN(C)CC1CCCCC1,inactive
17,Cc1noc(C)c1S(=O)(=O)Nc1ccc2c(c1)CC(=O)N([C@@H](C)CO)C[C@H](C)[C@H](CN(C)C(=O)NC(C)C)O2,inactive
18,C[C@@H]1CN([C@H](C)CO)C(=O)c2cccc(NC(=O)Nc3ccc(F)cc3)c2O[C@@H]1CN(C)Cc1ccc(C(F)(F)F)cc1,inactive
19,COc1ccc(S(=O)(=O)Nc2ccc3c(c2)C(=O)N([C@@H](C)CO)C[C@H](C)[C@@H](CN(C)C(=O)Nc2cccc4ccccc24)OCCCC[C@@H](C)O3)cc1,inactive
20,CCc1oc2ccccc2c1C(=O)c1cc(Br)c(O)c(Br)c1,active
21,C[C@@H]1CCCCO[C@@H](CN(C)CC2CCCCC2)[C@@H](C)CN([C@H](C)CO)C(=O)c2cc(NC(=O)Nc3cccc4ccccc34)ccc2O1,active
22,C[C@@H]1CN([C@H](C)CO)C(=O)c2cc(NC(=O)c3ccccc3)ccc2O[C@@H](C)CCCCO[C@@H]1CN(C)Cc1ccc(C(F)(F)F)cc1,inactive
23,CCC1(O)C(=O)OCc2c1cc1n(c2=O)Cc2cc3cc(O)ccc3nc2-1 (centres undefined),inactive
24,"COC1C(C(=O)O)OC(C)C(O)C1O.COC1OC(C(=O)O)C(O)C(O)C1O (centres undefined) [ALGINIC ACID [Mol Wt ~200,000; monomers shown] ]",active
